Screen size: about 5,500 compounds; about 2,000 (36%) were called active. Roughly 18% stayed inconclusive and do not appear here. Cut-off read from the data, not from the text of the source: active = normalized growth mostly below about 0.91 (no sharp cut-off); inconclusive = no clear call, values can overlap the other calls; inactive = mostly above about 0.92. The list shows a part of the results.
Assay: chemical genetic growth profiling, strain panel (AID 1159580);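 note: tested at 20 µM; growth read once vehicle control cultures reached saturation at 30 °C; 1 = growth at the plate median or of vehicle wells; lower values mean less growth of the strain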
Settings: growth OD

Measured: normalized growth

C=C[C@H]1CN2CC[C@H]1C[C@H]2[C@H](O)c1ccnc2ccccc12
inactive: S. cerevisiae deletion strains, locus YJR075W, strain HOC1, stronger effect = lower value 1.02 | S. cerevisiae deletion strains, locus YKL009W, strain mrt4, stronger effect = lower value 1.01 | S. cerevisiae deletion strains, locus YKL068W, stronger effect = lower value 0.982 | S. cerevisiae deletion strains, locus YKL085W, strain MDH1 (second series), stronger effect = lower value 0.991 | S. cerevisiae deletion strains, locus YKL085W, strain MDH1, stronger effect = lower value 0.991 | S. cerevisiae deletion strains, locus YKL160W, strain elf1, stronger effect = lower value 0.989 | S. cerevisiae deletion strains, locus YKL190W, strain CNB1, stronger effect = lower value 0.986 | S. cerevisiae deletion strains, locus YKR001C, strain vps1, stronger effect = lower value 0.967 | S. cerevisiae deletion strains, locus YKR026C, strain gcn3, stronger effect = lower value 1 | S. cerevisiae deletion strains, locus YKR091W, strain srl3, stronger effect = lower value 1 | S. cerevisiae deletion strains, locus YLL001W, strain dnm1, stronger effect = lower value 0.972 | S. cerevisiae deletion strains, locus YLL026W, stronger effect = lower value 0.994 | S. cerevisiae deletion strains, locus YLL041C, strain sdh2, stronger effect = lower value 1 | S. cerevisiae deletion strains, locus YLR027C, strain aat2, stronger effect = lower value 1 | S. cerevisiae deletion strains, locus YLR039C, strain RIC1, stronger effect = lower value 0.99 | S. cerevisiae deletion strains, locus YLR058C, strain SHM2, stronger effect = lower value 1 | S. cerevisiae deletion strains, locus YLR102C, strain apc9, stronger effect = lower value 0.976 | S. cerevisiae deletion strains, locus YLR113W, strain HOG1, stronger effect = lower value 0.941 | S. cerevisiae deletion strains, locus YLR221C, strain rsa3, stronger effect = lower value 0.989 | S. cerevisiae deletion strains, locus YLR258W, strain gsy2, stronger effect = lower value 1.01 | S. cerevisiae deletion strains, locus YLR262C, strain YPT6 (second series), stronger effect = lower value 0.975 | S. cerevisiae deletion strains, locus YLR262C, strain YPT6, stronger effect = lower value 0.966 | S. cerevisiae deletion strains, locus YLR268W, strain sec22, stronger effect = lower value 0.981 | S. cerevisiae deletion strains, locus YLR320W, strain mms22, stronger effect = lower value 0.999 | S. cerevisiae deletion strains, locus YLR330W, strain CHS5, stronger effect = lower value 1 | S. cerevisiae deletion strains, locus YLR342W, strain FKS1 (second series), stronger effect = lower value 0.995 | S. cerevisiae deletion strains, locus YLR342W, strain FKS1, stronger effect = lower value 0.985 | S. cerevisiae deletion strains, locus YLR357W, strain rsc2, stronger effect = lower value 0.986 | S. cerevisiae deletion strains, locus YLR370C, strain arc18, stronger effect = lower value 0.995 | S. cerevisiae deletion strains, locus YLR371W, strain rom2, stronger effect = lower value 0.967 | S. cerevisiae deletion strains, locus YLR384C, strain iki3, stronger effect = lower value 0.988 | S. cerevisiae deletion strains, locus YLR418C, strain cdc73, stronger effect = lower value 1.03 | S. cerevisiae deletion strains, locus YML016C, strain PPZ1, stronger effect = lower value 1.01 | S. cerevisiae deletion strains, locus YML032C, strain rad52, stronger effect = lower value 0.97 | S. cerevisiae deletion strains, locus YML120C, strain ndi1, stronger effect = lower value 0.992 | S. cerevisiae deletion strains, locus YML124C, strain tub3, stronger effect = lower value 0.975 | S. cerevisiae deletion strains, locus YMR058W, strain fet3, stronger effect = lower value 0.983 | S. cerevisiae deletion strains, locus YMR078C, strain ctf18, stronger effect = lower value 0.965 | S. cerevisiae deletion strains, locus YMR125W, strain sto1, stronger effect = lower value 1 | S. cerevisiae deletion strains, locus YMR129W, stronger effect = lower value 1 | S. cerevisiae deletion strains, locus YMR205C, strain PFK2, stronger effect = lower value 1 | S. cerevisiae deletion strains, locus YMR223W, strain ubp8, stronger effect = lower value 0.978 | S. cerevisiae deletion strains, locus YMR231W, strain pep5, stronger effect = lower value 0.995 | S. cerevisiae deletion strains, locus YMR263W, strain SAP30, stronger effect = lower value 0.987 | S. cerevisiae deletion strains, locus YMR307W, strain GAS1, stronger effect = lower value 0.986 | S. cerevisiae deletion strains, locus YNL067W, strain RPL9B, stronger effect = lower value 1.01 | S. cerevisiae deletion strains, locus YNL071W, strain lat1, stronger effect = lower value 1 | S. cerevisiae deletion strains, locus YNL128W, strain TEP1, stronger effect = lower value 1.03 | S. cerevisiae deletion strains, locus YNL153C, strain GIM3, stronger effect = lower value 1.01 | S. cerevisiae deletion strains, locus YNL183C, strain NPR1, stronger effect = lower value 0.927 | S. cerevisiae deletion strains, locus YNL209W, strain ssb2, stronger effect = lower value 1.01 | S. cerevisiae deletion strains, locus YNL233W, strain BNI4, stronger effect = lower value 0.999 | S. cerevisiae deletion strains, locus YNL248C, strain rpa49, stronger effect = lower value 1.02 | S. cerevisiae deletion strains, locus YNL250W, strain rad50, stronger effect = lower value 0.989 | S. cerevisiae deletion strains, locus YNL271C, strain bni1, stronger effect = lower value 0.993 | S. cerevisiae deletion strains, locus YNL298W, strain CLA4, stronger effect = lower value 0.98 | S. cerevisiae deletion strains, locus YNL307C, strain MCK1, stronger effect = lower value 0.981 | S. cerevisiae deletion strains, locus YNL322C, strain KRE1 (second series), stronger effect = lower value 0.99 | S. cerevisiae deletion strains, locus YNL322C, strain KRE1, stronger effect = lower value 1 | S. cerevisiae deletion strains, locus YNR049C, strain mso1, stronger effect = lower value 1 | S. cerevisiae deletion strains, locus YNR052C, strain pop2, stronger effect = lower value 0.959 | S. cerevisiae deletion strains, locus YOL006C, strain TOP1, stronger effect = lower value 1.07 | S. cerevisiae deletion strains, locus YOL012C, strain htz1 0.823 | S. cerevisiae deletion strains, locus YOL147C, strain pex11, stronger effect = lower value 0.971 | S. cerevisiae deletion strains, locus YOR001W, strain rrp6, stronger effect = lower value 0.978 | S. cerevisiae deletion strains, locus YOR061W, strain CKA2, stronger effect = lower value 1.01 | S. cerevisiae deletion strains, locus YOR069W, strain VPS5, stronger effect = lower value 1.01 | S. cerevisiae deletion strains, locus YOR070C, strain gyp1, stronger effect = lower value 1 | S. cerevisiae deletion strains, locus YOR080W, strain dia2, stronger effect = lower value 0.99 | S. cerevisiae deletion strains, locus YOR083W, strain WHI5, stronger effect = lower value 0.948 | S. cerevisiae deletion strains, locus YOR106W, strain vam3, stronger effect = lower value 0.994 | S. cerevisiae deletion strains, locus YOR136W, strain idh2, stronger effect = lower value 0.973 | S. cerevisiae deletion strains, locus YOR144C, strain elg1, stronger effect = lower value 0.972 | S. cerevisiae deletion strains, locus YOR184W, strain ser1, stronger effect = lower value 0.977 | S. cerevisiae deletion strains, locus YOR231W, strain MKK1, stronger effect = lower value 0.972 | S. cerevisiae deletion strains, locus YOR265W, strain rbl2, stronger effect = lower value 0.994 | S. cerevisiae deletion strains, locus YOR270C, strain vph1, stronger effect = lower value 1.02 | S. cerevisiae deletion strains, locus YOR290C, strain snf2, stronger effect = lower value 0.996 | S. cerevisiae deletion strains, locus YOR316C, strain cot1, stronger effect = lower value 0.984 | S. cerevisiae deletion strains, locus YPL051W, strain arl3, stronger effect = lower value 1 | S. cerevisiae deletion strains, locus YPL055C, strain LGE1, stronger effect = lower value 1.01 | S. cerevisiae deletion strains, locus YPL078C, strain atp4, stronger effect = lower value 0.99 | S. cerevisiae deletion strains, locus YPL106C, strain sse1, stronger effect = lower value 0.994 | S. cerevisiae deletion strains, locus YPL240C, strain hsp82, stronger effect = lower value 1.01 | S. cerevisiae deletion strains, locus YPL241C, strain CIN2, stronger effect = lower value 0.992 | S. cerevisiae deletion strains, locus YPL256C, strain CLN2, stronger effect = lower value 0.97 | S. cerevisiae deletion strains, locus YPR119W, strain clb2, stronger effect = lower value 0.98 | S. cerevisiae deletion strains, locus YPR141C, strain kar3, stronger effect = lower value 0.983 | S. cerevisiae deletion strains, locus YPR163C, strain tif3, stronger effect = lower value 0.977 | S. cerevisiae deletion strains, locus YPR167C, strain met16, stronger effect = lower value 0.989 | S. cerevisiae deletion strains, strain wtn01, stronger effect = lower value 0.976 | S. cerevisiae strains, strain wild type, stronger effect = lower value 1

— PubChem BioAssay AID1159580 (chemical genetic matrix, 2015)
